# Experimental data from PubChem BioAssay AID1851 (National Center for Advancing Translational Sciences (NCATS), 2009).
# The whole screen tested about 16,000 compounds, of which about 4,000 (25%) were called active. Another 26% or so got no clear call; they are omitted. The list is a sample of the results. A number with no mark means an inactive call. The call rests on the fitted dose curve; in most records, active means well fitted curve in the direction sought with a large enough effect; inconclusive means small, poorly fitted or top-dose-only effect, or effect the other way; inactive means no such curve, though single readings can be large or run the other way.
# Target: Cytochrome P450 2C9 (Homo sapiens) (UniProt P11712)
# Assay: Cytochrome panel assay with activity outcomes
# Settings: recombinant CYP, pro-luciferin dealkylation, luminescence, p450-cyp2c9; series mostly up to 57.1 µM; activity, negative = inhibition: at the top concentration
# On the % scale 0 is the no-effect control and ±100 the full control effect.
# Cytochrome P450 2C9 (Homo sapiens), sequence (P11712 whole entry, looked up): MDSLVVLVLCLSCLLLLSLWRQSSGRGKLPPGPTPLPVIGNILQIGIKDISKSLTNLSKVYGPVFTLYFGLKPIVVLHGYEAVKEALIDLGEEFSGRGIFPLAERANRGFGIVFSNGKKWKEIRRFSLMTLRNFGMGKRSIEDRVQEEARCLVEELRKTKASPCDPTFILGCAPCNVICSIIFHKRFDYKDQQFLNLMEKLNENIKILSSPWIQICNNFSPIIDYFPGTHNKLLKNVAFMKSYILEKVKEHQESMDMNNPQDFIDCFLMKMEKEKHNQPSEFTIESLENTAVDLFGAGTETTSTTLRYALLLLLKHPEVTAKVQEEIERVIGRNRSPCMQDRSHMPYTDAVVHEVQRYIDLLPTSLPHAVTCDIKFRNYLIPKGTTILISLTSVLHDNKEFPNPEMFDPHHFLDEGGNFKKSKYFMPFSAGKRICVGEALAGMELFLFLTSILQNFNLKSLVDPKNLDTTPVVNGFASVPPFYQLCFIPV
Compound,AC50,"activity, negative = inhibition"
CC(C)c1cccc2nc3c(c(C(C)(C)C)c12)Cn1c-3cccc1=O,10 µM (active),
CC(C)CNC(=S)N1CCN(C)CC1,,-15.7%
C=C1C(=O)O[C@@H]2[C@H]3O[C@]3(C)CCC=C(C)CC[C@@H]12,,12.2%
O=C(/C=C/c1ccc2c(c1)OCO2)NCCSCc1cccc(Cl)c1,5.01 µM (active),
CC1CN(C(=O)c2cc3c(s2)CCC3)CC(C)O1 (centres undefined),,18.7%
CCc1ccc(C(=O)N2CCC(c3nc4ccccc4s3)CC2)cc1,1.58 µM (active),
COc1ccc(N2CCN(C(CNC(=O)C3CCCCC3)c3cccnc3)CC2)cc1 (centres undefined),,-14.1%
NCCSc1nc(-c2ccccc2)c(-c2ccccc2)o1,,-11.6% [at 11.4 µM]
CN1CCN(c2ncncc2-c2ccc(C(=O)N(C)C)cc2)CC1,,16.3% [at 2.29 µM]
CCN=C(Nc1ccc(Cl)cc1)c1cccnc1,,-9.1%
Cn1c(=O)c(-c2ccc(F)cc2)nc2cncnc21,,7.67%
CC1CCN(C(=O)Nc2ccc3nsnc3c2)CC1,15.8 µM (active),
C=CCn1cc(Cl)c(=O)n(CC=C)c1=O,,-24.2%
Cc1ccc(CSc2nc3c(c(SCC(=O)O)n2)CCCC3)cc1,5.62 µM (active),
Cc1ccc(/C(C#N)=C/c2cccc([N+](=O)[O-])c2)cc1,,-10.5% [at 11.4 µM]
c1nc(N2CCNCC2)c2cc(-c3ccc4c(c3)OCO4)ccc2n1,,14.4% [at 2.29 µM]
C[N+](C)(C)CCCCCC[N+](C)(C)C,inactive,
COc1n[nH]c2nncnc12,,1.34%
CCN1CCC[C@@H](OC(=O)C(c2ccccc2)c2ccccc2)C1,inactive,
Cc1cc(O)c(C(C)C)cc1NC(=O)Nc1cccc2ccccc12,,-7.14% [at 11.4 µM]

Compound,AC50,"activity, negative = inhibition"
O=C(CN1CCN(c2ncccn2)CC1)NCCC1=CCCCC1,3.55 µM (active),
C/C(=C\C(=O)c1ccc(Br)cc1)NCc1ccc2c(c1)OCO2,11.2 µM (active),
CC(NC(=O)CN1CCCC1)C12CC3CC(CC(C3)C1)C2 (centres undefined),,-12%
O=C(O)[C@@H](c1ccccc1)[C@@H](C(=O)O)c1ccccc1,,0.327% [at 11.4 µM]
c1ccc(CNc2ncncc2-c2cccnc2)cc1,,-3.05% [at 2.29 µM]
O=c1c2c(-c3ccc(Cl)cc3)csc2nc2n1CCC2,14.1 µM (active),
COc1cc(NC(=O)c2ccccc2)c(OC)cc1NC(=O)CN1CCN(c2ccccn2)CC1,3.16 µM (active),
N#Cc1cccc(-c2nc(NCc3cccs3)c3ccccc3n2)c1,,-13.5% [at 2.29 µM]
O=c1c(-c2ccc(F)cc2)nc2cncnc2n1C1CC1,,8.93%
COc1ccc(C(=O)NC(CO)c2nnc(SCc3ccc(Cl)c(Cl)c3)n2C)cc1 (centres undefined),14.1 µM (active),
CN(C)CCCN1c2ccc(O)cc2Sc2ccc(Cl)cc21,,-1.91% [at 11.4 µM]
N=C(N)N1CCc2ccccc2C1,,-9.55% [at 25.6 µM]
CCOC(=O)C1=C(CSc2nc3ccccc3s2)NC(=O)NC1c1cccc([N+](=O)[O-])c1 (centres undefined),3.98 µM (active),
COc1ccc([C@@H]2CC(=O)c3c(O)cc(O)cc3O2)cc1O,10 µM (active),
Cn1ncc2c(Cl)ncnc21,,0.147% [at 11.4 µM]
COc1cc([C@@H](O)CO)ccc1OS(=O)(=O)O,,-22.5%
O=C(O)[C@@H]1Cc2c([nH]c3ccccc23)[C@@H](CCCCO)N1,,-6.46% [at 11.4 µM]
Cc1ccc(N(C(=O)Cn2nnc(-c3ccc(F)cc3)n2)C(CC(C)C)C(=O)NCC2CCCO2)cc1 (centres undefined),3.98 µM (active),
CC(C)N=c1scc(-c2ccco2)n1/N=C/c1ccc(O)c(O)c1,11.2 µM (active),
Cc1c(NC(=O)CSc2nnc3c4ccccc4n(CCc4ccccc4)c3n2)c(=O)n(-c2ccccc2)n1C,0.708 µM (active),

Compound,AC50,"activity, negative = inhibition"
Fc1ccc(Nc2ccnc(-c3ccoc3)n2)cc1,,9.66% [at 2.29 µM]
CN(C)c1ncc2nc(-c3cc(F)cc(F)c3)c(=O)n(CCc3ccccc3)c2n1,inactive,
CN(C)c1ncc2nc(-c3ccc(Cl)cc3)c(=O)n(Cc3ccc(F)cc3)c2n1,,-15%
O=C1N=C2SCCN2/C1=C\c1c(Cl)cccc1Cl,15.8 µM (active),
COc1ccc(C(C)(C)C)cc1NC(=O)c1cncc(Br)c1,20 µM (active),
COC(=O)N1CCC2(CCCN(Cc3ccccc3)C2)CC1,,0.0487%
CCOC(=O)NC(=O)CSc1nc2ccc(OCC)cc2[nH]1,,-28.6%
COc1ccc(-c2cc(C3CCN(c4cc(Cl)nc(N)n4)CC3)[nH]n2)cc1,14.1 µM (active),
Cc1cccc(C)c1NC(=O)COc1cccc(/C=N/NC(=O)C(=O)NCc2ccccc2)c1,,-7.69%
COc1cc(/C=N/NC(=O)c2cccs2)ccc1OCc1ccccc1,2.24 µM (active),
COC(=O)CCSc1cc([N+](=O)[O-])cc2c1c(C1OCCS1)nn2-c1ccccc1 (centres undefined),10 µM (active),
CC(C)CC(=O)N1CCC(O)(CS(=O)(=O)Cc2ccc(Cl)cc2)CC1,,-24.6%
COCC(=O)N1CCC[C@@]2(CCN(Cc3ccc(C#N)cc3)C2)C1,,16.8%
COc1ccc(-n2cccc2C=O)cc1OC,,-8.44%
CCCn1nc2cc(C(=O)NCc3ccccc3OC)ccc2c1OCC,,-4.13%
COCCN1CN=C(Nc2nc3ccccc3s2)NC1,,-22.2%
COc1ccccc1C(c1nnnn1C(C)(C)C)N1CCCc2ccccc21 (centres undefined),3.98 µM (active),
CCOC(=O)c1c(-c2ccc(OC)cc2)csc1NC(=O)CCN1C(=O)c2ccccc2C1=O,1.41 µM (active),
C[C@@H](C(=O)NCc1ccccn1)[C@H]1C[C@]1(C)[C@H](NC(=O)OCc1ccccc1)c1ccccc1,10 µM (active),
